From PMC7862700, “An all-to-all approach to the identification of sequence-specific readers for epigenetic DNA modifications on cytosine”

Tests used:
Test in all cases: DAPPL (digital affinity profiling via proximity ligation, sequencing); 10 mM Tris-HCl pH 7.5, 50 mM NaCl, 1 mM DTT, 4% glycerol, room temperature, 30 min; GST-TFs on glutathione beads, 16-mer random dsDNA library, 0.1% formaldehyde crosslink after washing; high values mean tight binding
FEV = target: T1, FEV (Homo sapiens, UniProt Q99581 1-238); details: protein: recombinant; tags: N-terminal GST; dsDNA, one strand shown
T1 sequence: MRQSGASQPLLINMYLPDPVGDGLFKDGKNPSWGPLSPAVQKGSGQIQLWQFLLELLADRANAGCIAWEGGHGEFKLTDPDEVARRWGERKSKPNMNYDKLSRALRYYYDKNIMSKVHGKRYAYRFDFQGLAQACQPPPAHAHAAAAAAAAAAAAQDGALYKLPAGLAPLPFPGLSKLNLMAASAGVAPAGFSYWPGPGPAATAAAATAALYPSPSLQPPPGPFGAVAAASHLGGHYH
Procedure, shortened: (§1)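 Sequencing on an Illumina NextSeq500 followed washing, crosslinking with 0.1% formaldehyde, proximity ligation (BsaI/T4 ligase, 1 h, 37 °C) and PCR amplification of pools that had been incubated for 30 min at room temperature with 200 nmole of a random double-stranded 16-mer DNA library in Tris/NaCl/DTT/glycerol buffer. Each pool held DNA-barcoded human transcription factors, expressed in yeast as GST fusions and captured on glutathione beads, plus a tag-only sample. Binding signal is a hexamer's read frequency for a factor divided by its frequency in the tag-only sample.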

ETV5 = ETV5 (Homo sapiens, UniProt P41161 1-510); details: protein: recombinant; tags: N-terminal GST; dsDNA, one strand shown
Sequence of ETV5 (P41161 whole entry): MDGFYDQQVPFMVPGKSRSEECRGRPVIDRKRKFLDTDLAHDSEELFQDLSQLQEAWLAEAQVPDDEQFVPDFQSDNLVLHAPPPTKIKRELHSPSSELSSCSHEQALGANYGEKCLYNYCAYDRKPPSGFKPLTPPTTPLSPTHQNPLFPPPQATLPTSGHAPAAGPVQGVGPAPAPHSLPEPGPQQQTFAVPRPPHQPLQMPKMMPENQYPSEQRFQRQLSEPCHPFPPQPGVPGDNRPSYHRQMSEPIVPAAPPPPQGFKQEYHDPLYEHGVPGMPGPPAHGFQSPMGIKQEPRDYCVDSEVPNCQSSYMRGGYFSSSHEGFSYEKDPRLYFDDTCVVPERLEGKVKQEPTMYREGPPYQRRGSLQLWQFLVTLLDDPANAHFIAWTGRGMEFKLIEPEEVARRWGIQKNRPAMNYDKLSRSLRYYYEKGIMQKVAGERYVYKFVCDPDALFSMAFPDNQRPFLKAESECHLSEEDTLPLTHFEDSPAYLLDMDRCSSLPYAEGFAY
Procedure, shortened: as §1

HSF1 = HSF1 (Homo sapiens, UniProt Q00613 1-529); details: protein: recombinant; tags: N-terminal GST; chain copies: 3; dsDNA, one strand shown
Sequence of HSF1 (Q00613 whole entry): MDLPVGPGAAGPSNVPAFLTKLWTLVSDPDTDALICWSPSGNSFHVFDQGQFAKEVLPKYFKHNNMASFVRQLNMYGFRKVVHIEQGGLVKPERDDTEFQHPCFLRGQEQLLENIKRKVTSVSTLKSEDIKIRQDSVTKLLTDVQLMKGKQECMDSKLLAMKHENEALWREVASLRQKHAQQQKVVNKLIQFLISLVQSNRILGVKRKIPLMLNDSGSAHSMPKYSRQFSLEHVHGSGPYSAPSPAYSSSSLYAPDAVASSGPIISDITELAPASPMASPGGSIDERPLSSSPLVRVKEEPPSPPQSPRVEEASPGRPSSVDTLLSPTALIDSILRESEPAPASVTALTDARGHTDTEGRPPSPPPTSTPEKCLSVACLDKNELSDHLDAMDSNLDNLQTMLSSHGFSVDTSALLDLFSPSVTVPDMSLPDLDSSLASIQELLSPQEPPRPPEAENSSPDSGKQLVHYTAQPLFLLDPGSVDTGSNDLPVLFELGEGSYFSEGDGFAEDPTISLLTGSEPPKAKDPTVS
Procedure, shortened: as §1

SPIC = target: T2, SPIC (Homo sapiens, UniProt Q8N5J4 1-248); details: protein: recombinant; tags: N-terminal GST; dsDNA, one strand shown
T2 sequence: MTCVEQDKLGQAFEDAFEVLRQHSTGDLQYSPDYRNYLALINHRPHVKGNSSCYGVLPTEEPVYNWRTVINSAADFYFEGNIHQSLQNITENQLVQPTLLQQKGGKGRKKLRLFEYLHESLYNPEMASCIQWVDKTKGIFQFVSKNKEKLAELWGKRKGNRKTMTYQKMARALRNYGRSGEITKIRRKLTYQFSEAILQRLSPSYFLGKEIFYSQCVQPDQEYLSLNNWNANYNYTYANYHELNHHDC
Procedure, shortened: as §1

ELF4 = ELF4 (Homo sapiens, UniProt Q99607 1-663); details: protein: recombinant; tags: N-terminal GST; dsDNA, one strand shown
Sequence of ELF4 (Q99607 whole entry): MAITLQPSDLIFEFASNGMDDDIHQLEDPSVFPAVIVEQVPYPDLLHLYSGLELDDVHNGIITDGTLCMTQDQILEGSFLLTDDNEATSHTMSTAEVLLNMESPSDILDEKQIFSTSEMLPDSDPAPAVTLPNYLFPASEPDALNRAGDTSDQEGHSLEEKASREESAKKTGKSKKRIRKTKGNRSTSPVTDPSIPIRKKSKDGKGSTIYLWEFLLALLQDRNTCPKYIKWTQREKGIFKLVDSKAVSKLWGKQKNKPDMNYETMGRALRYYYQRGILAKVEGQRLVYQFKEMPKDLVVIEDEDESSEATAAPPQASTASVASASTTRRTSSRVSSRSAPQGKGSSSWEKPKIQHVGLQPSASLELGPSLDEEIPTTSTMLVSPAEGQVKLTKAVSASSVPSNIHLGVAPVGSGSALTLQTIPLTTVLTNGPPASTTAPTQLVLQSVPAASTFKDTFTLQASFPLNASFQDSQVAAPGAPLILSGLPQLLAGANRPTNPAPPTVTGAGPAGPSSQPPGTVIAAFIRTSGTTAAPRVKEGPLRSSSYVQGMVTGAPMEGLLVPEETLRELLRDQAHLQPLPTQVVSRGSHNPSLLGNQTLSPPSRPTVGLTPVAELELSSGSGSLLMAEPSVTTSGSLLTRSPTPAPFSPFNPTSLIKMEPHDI
Procedure, shortened: as §1

ELK4 = target: T3, ELK4 (Homo sapiens, UniProt P28324-2 1-405); details: protein: recombinant; tags: N-terminal GST; dsDNA, one strand shown
T3 sequence: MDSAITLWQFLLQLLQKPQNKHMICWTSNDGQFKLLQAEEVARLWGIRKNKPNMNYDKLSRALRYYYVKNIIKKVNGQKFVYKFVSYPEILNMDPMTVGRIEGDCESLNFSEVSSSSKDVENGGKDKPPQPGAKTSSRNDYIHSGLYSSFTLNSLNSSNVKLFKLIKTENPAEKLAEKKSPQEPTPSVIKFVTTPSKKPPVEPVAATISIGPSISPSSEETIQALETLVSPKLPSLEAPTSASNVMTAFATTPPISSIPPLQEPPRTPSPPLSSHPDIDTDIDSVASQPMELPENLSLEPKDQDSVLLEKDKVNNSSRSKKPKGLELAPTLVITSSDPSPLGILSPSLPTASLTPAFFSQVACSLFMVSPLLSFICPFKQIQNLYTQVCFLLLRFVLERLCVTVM
Procedure, shortened: as §1

ETV2 = target: T4, ETV2 (Homo sapiens, UniProt O00321 1-342); details: protein: recombinant; tags: N-terminal GST; dsDNA, one strand shown
T4 sequence: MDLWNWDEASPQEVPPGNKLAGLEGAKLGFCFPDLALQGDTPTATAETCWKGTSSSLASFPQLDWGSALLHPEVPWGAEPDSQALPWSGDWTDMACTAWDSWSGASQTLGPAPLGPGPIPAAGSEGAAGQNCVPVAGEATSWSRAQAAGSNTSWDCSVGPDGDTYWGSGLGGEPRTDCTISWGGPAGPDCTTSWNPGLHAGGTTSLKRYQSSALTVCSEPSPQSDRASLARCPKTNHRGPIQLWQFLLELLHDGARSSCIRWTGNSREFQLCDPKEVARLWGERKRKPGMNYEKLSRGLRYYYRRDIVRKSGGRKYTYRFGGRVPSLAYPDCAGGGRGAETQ
Procedure, shortened: as §1

ELF3 = target: T5, ELF3 (Homo sapiens, UniProt P78545 1-371); details: protein: recombinant; tags: N-terminal GST; dsDNA, one strand shown
T5 sequence: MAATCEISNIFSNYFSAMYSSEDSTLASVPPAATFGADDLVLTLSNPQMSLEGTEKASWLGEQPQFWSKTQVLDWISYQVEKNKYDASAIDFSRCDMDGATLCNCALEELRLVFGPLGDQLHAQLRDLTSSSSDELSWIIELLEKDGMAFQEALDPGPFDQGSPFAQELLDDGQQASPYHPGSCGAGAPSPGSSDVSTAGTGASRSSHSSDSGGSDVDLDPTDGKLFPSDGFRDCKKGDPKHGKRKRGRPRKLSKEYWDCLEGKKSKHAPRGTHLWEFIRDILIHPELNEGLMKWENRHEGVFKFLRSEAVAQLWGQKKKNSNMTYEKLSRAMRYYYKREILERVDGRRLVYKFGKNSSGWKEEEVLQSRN
Procedure, shortened: as §1

CRX = CRX (Homo sapiens, UniProt O43186 1-299); details: protein: recombinant; tags: N-terminal GST; dsDNA, one strand shown
Sequence of CRX (O43186 whole entry): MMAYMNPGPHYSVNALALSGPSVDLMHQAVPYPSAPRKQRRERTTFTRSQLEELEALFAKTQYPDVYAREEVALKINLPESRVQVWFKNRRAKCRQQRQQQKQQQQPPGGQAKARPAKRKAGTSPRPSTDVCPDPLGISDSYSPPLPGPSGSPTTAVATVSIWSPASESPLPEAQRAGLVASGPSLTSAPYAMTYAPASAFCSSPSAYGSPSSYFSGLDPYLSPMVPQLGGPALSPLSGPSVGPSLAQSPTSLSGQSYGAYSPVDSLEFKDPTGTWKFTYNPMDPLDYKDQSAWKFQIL
Procedure, shortened: as §1

ETV1 = ETV1 (Homo sapiens, UniProt P50549 1-477); details: protein: recombinant; tags: N-terminal GST; dsDNA, one strand shown
Sequence of ETV1 (P50549 whole entry): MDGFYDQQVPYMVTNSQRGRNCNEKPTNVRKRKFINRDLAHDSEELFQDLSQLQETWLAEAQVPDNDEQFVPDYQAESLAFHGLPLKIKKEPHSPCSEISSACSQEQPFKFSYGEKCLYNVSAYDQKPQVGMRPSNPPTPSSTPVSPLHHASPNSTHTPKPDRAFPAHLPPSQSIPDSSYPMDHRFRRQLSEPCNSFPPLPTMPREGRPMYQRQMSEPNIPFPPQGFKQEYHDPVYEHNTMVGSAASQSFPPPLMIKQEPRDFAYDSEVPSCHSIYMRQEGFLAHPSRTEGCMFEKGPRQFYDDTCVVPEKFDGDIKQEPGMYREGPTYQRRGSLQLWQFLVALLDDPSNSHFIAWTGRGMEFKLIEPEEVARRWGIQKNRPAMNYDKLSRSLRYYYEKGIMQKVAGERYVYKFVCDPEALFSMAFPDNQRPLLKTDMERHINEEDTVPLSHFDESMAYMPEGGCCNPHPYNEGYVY
Procedure, shortened: as §1

ERF = target: T6, ERF (Homo sapiens, UniProt P50548 1-548); details: protein: recombinant; tags: N-terminal GST; dsDNA, one strand shown
T6 sequence: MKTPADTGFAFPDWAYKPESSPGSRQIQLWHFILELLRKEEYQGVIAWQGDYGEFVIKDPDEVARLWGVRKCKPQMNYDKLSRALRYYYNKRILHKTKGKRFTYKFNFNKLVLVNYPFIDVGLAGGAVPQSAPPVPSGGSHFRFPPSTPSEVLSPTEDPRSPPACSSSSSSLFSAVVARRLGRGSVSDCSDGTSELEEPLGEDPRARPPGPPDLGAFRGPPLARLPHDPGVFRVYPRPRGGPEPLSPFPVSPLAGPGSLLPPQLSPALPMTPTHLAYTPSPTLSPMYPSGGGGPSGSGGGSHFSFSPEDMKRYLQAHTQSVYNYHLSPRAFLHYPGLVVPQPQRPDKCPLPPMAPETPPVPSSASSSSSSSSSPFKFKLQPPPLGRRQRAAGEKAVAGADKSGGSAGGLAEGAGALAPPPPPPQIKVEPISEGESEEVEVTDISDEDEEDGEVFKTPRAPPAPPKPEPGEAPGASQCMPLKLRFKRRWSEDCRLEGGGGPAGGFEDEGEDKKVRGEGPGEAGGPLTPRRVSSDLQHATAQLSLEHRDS
Procedure, shortened: as §1

ETV3L = target: T7, ETV3L (Homo sapiens, UniProt Q6ZN32 1-361); details: protein: recombinant; tags: N-terminal GST; dsDNA, one strand shown
T7 sequence: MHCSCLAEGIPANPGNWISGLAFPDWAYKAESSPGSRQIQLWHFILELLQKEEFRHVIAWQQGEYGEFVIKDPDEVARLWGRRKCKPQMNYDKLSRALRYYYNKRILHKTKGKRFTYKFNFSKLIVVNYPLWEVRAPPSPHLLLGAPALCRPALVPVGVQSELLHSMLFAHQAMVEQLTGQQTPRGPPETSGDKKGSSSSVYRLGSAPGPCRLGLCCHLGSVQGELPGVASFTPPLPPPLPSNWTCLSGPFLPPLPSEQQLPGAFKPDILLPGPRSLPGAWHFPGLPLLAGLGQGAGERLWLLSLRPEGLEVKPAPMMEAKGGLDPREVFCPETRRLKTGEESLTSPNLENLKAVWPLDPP
Procedure, shortened: as §1

ETS2 = target: T8, ETS2 (Homo sapiens, UniProt P15036 1-469); details: protein: recombinant; tags: N-terminal GST; dsDNA, one strand shown
T8 sequence: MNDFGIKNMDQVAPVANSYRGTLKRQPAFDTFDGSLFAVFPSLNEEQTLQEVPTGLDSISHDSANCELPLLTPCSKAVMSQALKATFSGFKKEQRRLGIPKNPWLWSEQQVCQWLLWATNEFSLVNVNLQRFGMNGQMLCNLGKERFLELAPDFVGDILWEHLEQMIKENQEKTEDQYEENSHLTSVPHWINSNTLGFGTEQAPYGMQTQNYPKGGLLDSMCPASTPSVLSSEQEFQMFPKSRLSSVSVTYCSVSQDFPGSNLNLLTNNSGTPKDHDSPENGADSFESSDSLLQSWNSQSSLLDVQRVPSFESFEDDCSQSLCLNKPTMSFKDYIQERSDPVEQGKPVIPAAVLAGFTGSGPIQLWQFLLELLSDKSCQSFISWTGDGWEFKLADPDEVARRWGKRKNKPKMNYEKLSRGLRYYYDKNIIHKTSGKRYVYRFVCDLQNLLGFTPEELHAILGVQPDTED
Procedure, shortened: as §1

SPDEF = target: T9, SPDEF (Homo sapiens, UniProt O95238 1-335); details: protein: recombinant; tags: N-terminal GST; dsDNA, one strand shown
T9 sequence: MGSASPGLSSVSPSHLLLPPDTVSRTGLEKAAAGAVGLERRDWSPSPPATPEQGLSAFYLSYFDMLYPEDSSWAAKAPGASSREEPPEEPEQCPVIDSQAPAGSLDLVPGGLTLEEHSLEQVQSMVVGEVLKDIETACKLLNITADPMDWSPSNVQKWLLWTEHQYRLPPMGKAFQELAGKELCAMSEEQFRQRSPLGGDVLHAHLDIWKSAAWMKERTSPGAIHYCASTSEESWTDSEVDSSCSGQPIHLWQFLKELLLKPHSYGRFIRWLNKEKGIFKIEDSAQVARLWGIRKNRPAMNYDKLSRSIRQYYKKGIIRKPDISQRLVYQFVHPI
Procedure, shortened: as §1

ETV7 = target: T10, ETV7 (Homo sapiens, UniProt Q9Y603 1-341); details: protein: recombinant; tags: N-terminal GST; dsDNA, one strand shown
T10 sequence: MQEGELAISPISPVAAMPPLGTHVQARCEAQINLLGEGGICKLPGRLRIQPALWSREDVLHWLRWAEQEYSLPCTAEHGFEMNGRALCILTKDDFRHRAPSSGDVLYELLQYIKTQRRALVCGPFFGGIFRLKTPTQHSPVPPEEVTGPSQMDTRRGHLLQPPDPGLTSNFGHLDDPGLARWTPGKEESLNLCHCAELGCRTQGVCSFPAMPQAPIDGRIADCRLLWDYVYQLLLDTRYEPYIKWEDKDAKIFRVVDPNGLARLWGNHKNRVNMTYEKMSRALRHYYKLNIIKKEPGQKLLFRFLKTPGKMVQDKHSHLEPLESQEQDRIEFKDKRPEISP
Procedure, shortened: as §1

ELF5 = target: T11, ELF5 (Homo sapiens, UniProt Q9UKW6-2 1-255); details: protein: recombinant; tags: N-terminal GST; dsDNA, one strand shown
T11 sequence: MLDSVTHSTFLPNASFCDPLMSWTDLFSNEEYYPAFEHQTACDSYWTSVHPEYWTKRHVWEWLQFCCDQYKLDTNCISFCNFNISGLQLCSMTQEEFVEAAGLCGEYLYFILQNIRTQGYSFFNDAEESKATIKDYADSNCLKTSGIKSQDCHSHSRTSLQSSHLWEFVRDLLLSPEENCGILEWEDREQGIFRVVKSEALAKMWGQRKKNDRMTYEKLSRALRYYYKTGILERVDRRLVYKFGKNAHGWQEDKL
Procedure, shortened: as §1

ETV3 = target: T12, ETV3 (Homo sapiens, UniProt P41162-2 1-143); details: protein: recombinant; tags: N-terminal GST; dsDNA, one strand shown
T12 sequence: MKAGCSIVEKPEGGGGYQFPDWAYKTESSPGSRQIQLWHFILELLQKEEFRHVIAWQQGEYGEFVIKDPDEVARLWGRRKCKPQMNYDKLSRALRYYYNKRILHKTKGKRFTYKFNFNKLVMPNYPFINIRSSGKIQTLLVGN
Procedure, shortened: as §1

ETV6 = ETV6 (Homo sapiens, UniProt P41212 1-452); details: protein: recombinant; tags: N-terminal GST; dsDNA, one strand shown
Sequence of ETV6 (P41212 whole entry): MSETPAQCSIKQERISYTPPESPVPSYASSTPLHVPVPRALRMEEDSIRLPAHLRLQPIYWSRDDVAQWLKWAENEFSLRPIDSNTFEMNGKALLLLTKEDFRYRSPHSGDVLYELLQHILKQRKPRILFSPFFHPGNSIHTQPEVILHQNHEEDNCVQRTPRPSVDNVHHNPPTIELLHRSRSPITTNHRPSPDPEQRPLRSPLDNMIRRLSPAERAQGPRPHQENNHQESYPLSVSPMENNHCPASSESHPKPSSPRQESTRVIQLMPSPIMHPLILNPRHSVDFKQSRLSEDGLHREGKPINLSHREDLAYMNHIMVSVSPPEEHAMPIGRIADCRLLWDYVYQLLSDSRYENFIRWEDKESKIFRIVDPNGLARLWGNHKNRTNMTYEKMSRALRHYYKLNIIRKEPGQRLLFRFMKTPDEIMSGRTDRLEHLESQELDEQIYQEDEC
Procedure, shortened: as §1

Which results are given for TTCCCC?
binding signal (FEV): 1.64 fold enrichment (6-mer frequency, TF over GST control); binding signal (ETV5): 1.71 fold enrichment (6-mer frequency, TF over GST control); binding signal (HSF1): 1.42 fold enrichment (6-mer frequency, TF over GST control); binding signal (SPIC): 1.87 fold enrichment (6-mer frequency, TF over GST control); binding signal (ELF4): 1.78 fold enrichment (6-mer frequency, TF over GST control); binding signal (ELK4): 1.48 fold enrichment (6-mer frequency, TF over GST control); binding signal (ETV2): 1.8 fold enrichment (6-mer frequency, TF over GST control); binding signal (ELF3): 1.64 fold enrichment (6-mer frequency, TF over GST control); binding signal (CRX): 1.44 fold enrichment (6-mer frequency, TF over GST control); binding signal (ETV1): 1.69 fold enrichment (6-mer frequency, TF over GST control); binding signal (ERF): 1.46 fold enrichment (6-mer frequency, TF over GST control); binding signal (ETV3L): 1.69 fold enrichment (6-mer frequency, TF over GST control); binding signal (ETS2): 1.64 fold enrichment (6-mer frequency, TF over GST control); binding signal (SPDEF): 1.43 fold enrichment (6-mer frequency, TF over GST control); binding signal (ETV7): 1.43 fold enrichment (6-mer frequency, TF over GST control); binding signal (ELF5): 2.17 fold enrichment (6-mer frequency, TF over GST control); binding signal (ETV3): 1.89 fold enrichment (6-mer frequency, TF over GST control); binding signal (ETV6): 1.73 fold enrichment (6-mer frequency, TF over GST control)
